This is an account of results in PubChem BioAssay (NCATS).

“And” between values parts separate entries of the source, which are not always exact repeats. Equal entries are not always repeated. Inconclusive results are not listed. Some structures have more than one record in an assay (separate samples or runs), and their calls can disagree. The source made the active and inactive calls. Unless noted, calls come from the whole dose curve; as a rule, active = well fitted curve in the direction sought with a large enough effect; inconclusive = small, poorly fitted or top-dose-only effect, or another doubt; inactive = no such curve, though single readings can be large; an effect the other way counts as inactive or inconclusive.

Assay [1] can be described thus: Quantitative High-Throughput drug screen in 47 multiple myeloma cell lines against the NCATS MIPE library collection: KMS28BM_JCRB cell viability assay (AID 1919874). Note: nearly all actives have a fitted effect of over 35% in size. The gist of the method: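 Cells were exposed to library compounds for 48 hours, after which ATP was measured by CellTiter-Glo. Signal was taken as median relative luminescence units.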
A short description of assay [2]: qHTS drug screen for cell cycle checkpoint inhibitors in PARPi-resistant BRCA-mutant ovarian cancer cell lines. (AID 1963452; calls by dose curve). Particulars: PEO1/OlaR viability, CellTiter-Glo luminescence, 96 h; for Z-AUC: stronger effect = lower value. The gist of the method:
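PEO1, PEO4 and PEO1/OlaR ovarian cancer cells, 600 per well, exposed 96 h at 37C to a dilution series. Viability read by CellTiter-Glo luminescence, normalized to DMSO and empty wells; activity summarized as Z-AUC.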
Background: In qHTS, concentration-response curves come from the screen itself.

The nature of assay [3]: qHTS for identification of novel therapeutic agents for treatment of microphthalmiaassociated transcription factor (MiT) renal cell carcinoma (RCC) (AID 1963991; calls by dose curve). To be noted: CellTiter-Glo, 48 h; for z-score: stronger effect = lower value. The gist of the method: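 Viability of three TFE3-fusion renal carcinoma lines measured by CellTiter-Glo after 48 h treatment with each of 1912 compounds at 11 concentrations. Responses scaled between DMSO (100%) and empty wells (0%) before curve fitting.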

In assay [4] the test system is 3D7. The experiment in a line: qHTS profiling for inhibitors of Plasmodium falciparum proliferation (AID 504749). Note: nearly all actives have a fitted effect of over 60% in size. To be noted: P. falciparum in erythrocytes, SYBR Green DNA, 72 h; series mostly up to 28.7 µM. The gist of the method:
(§1)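 Each compound contacts P. falciparum-infected red blood cells for 72 h at 37 C; lysis buffer (Tris, EDTA, saponin, Triton X, SYBR Green I) is added and fluorescence measured next morning; values normalized to controls.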

Assay [5] relates to 7G8. The assay is described as above. To be noted: P. falciparum in erythrocytes, SYBR Green DNA, 72 h; series mostly up to 28.7 µM. The method, boiled down: as §1
The test system of assay [6] is AA1029. The assay is described as above. To be noted: P. falciparum in erythrocytes, SYBR Green DNA, 72 h; series mostly up to 28.7 µM. The method, boiled down:
as §1

Assay [7] deals with AS120. Described as above. To be noted: P. falciparum in erythrocytes, SYBR Green DNA, 72 h; series mostly up to 28.7 µM. The gist of the method: as §1
Assay [8] has as its system ATS189. The description is as above. To be noted: P. falciparum in erythrocytes, SYBR Green DNA, 72 h; series mostly up to 28.7 µM. The gist of the method: as §1
Assay [9] has as its system ATS95. The description is as above. To be noted: P. falciparum in erythrocytes, SYBR Green DNA, 72 h; series mostly up to 28.7 µM. The gist of the method:
as §1

The mark [10] stands for this setting: measured here: PEO1 parental Z-AUC.
[11] abbreviates: TFE3-RCC UOK109 viability, measured here: UOK109 Z-AUC.
Where [12] appears, read: TFE3-RCC viability, measured here: UOK124 Z-AUC.
[13] abbreviates: TFE3-RCC viability, measured here: UOK145 Z-AUC.
Potency is the fitted concentration of half-maximal effect.

In the case of `C#CCC(Cc1cnc2nc(N)nc(N)c2n1)c1ccc(C(=O)N[C@@H](CCC(=O)O)C(=O)O)cc1` (stereo partly drawn), the Potency is 33.2 nM (active) in [1]; 7.8 nM (active) in assay [2]; 132 nM (active) in assay [3] (TFE3-RCC UOK109 viability, active = Z-AUC below -0.8 in all three lines). The Z-AUC in [2] (setting [10]) is -2.32; in assay [2] (measured here: PEO4 Z-AUC), -1.96. Further, the z-score was -1.2 in [3] (setting [11]), -2.51 in assay [3] (setting [12]) and -2.95 in [3] (setting [13]).

In the case of `COc1cccc2c1C(=O)c1c(O)c3c(c(O)c1C2=O)C[C@@](O)(C(=O)CO)C[C@@H]3O[C@H]1C[C@H](N)[C@H](OC2CCCCO2)[C@H](C)O1` (stereo partly drawn), the Potency was 1660 nM (active) in assay [1]; 245 nM (active) in assay [2]; 2240 nM (active) in assay [4]; 794 nM (active) in assay [5]; 3550 nM (active) in [6]; 2510 nM (active) in assay [7]. The Potency was 11200 nM (active) in assay [8] and 3980 nM (active) in assay [9]. Further, the Z-AUC is 0.402 (inactive) in assay [2]; -0.769 and -1.75 in assay [2] (setting [10]); 0.0749 and -1.06 in [2] (measured here: PEO4 Z-AUC).

`Nc1ccn(C[C@@H](CO)OCP(=O)(O)O)c(=O)n1`: the Potency entry in assay [1] was “inactive”. For the same molecule, the values for the Z-AUC in assay [2], in [2] (setting [10]) and in assay [2] (measured here: PEO4 Z-AUC) were -1.33 (inactive), -0.089 and -0.602, respectively. The z-score in [3] (setting [11]) turned out to be 1.6; in [3] (setting [12]) it was 1.03; in [3] (setting [13]), 1.52.

For the molecule `OC[C@H]1OC(O)C[C@@H](O)[C@H]1O` (stereo partly drawn), the Potency entry in [1] is “inactive”. For the same molecule, the Z-AUC in assay [2] was -0.67 (inactive); in [2] (setting [10]), -0.645; in [2] (measured here: PEO4 Z-AUC) it was -0.88. The figures for the z-score in assay [3] (setting [11]), in assay [3] (setting [12]) and in [3] (setting [13]) were 1.34, 0.406 and -0.0329, respectively.

For `CCN(C(=O)c1c(O)c2c(Cl)cccc2n(C)c1=O)c1ccccc1`, the Potency entry in assay [1] is “inactive”. Also, the Z-AUC in [2] was -0.417 (inactive); in assay [2] (setting [10]), -0.714; in assay [2] (measured here: PEO4 Z-AUC), -1.09. In addition, the figures for the z-score in [3] (setting [11]), in assay [3] (setting [12]) and in assay [3] (setting [13]) were 0.408, 0.904 and 0.468, respectively.

For the molecule `O=C1NC(O)CCN1[C@@H]1O[C@H](CO)[C@H](O)[C@H]1O` (stereo partly drawn), the Potency entry in [1] was “inactive”. The results for the Z-AUC in [2], in [2] (setting [10]) and in [2] (measured here: PEO4 Z-AUC) were -0.827 (inactive), -1.1 and -1.36, respectively. Further, the z-score amounted to 0.896 in assay [3] (setting [11]), 0.732 in assay [3] (setting [12]) and 0.58 in assay [3] (setting [13]).

Take `Nc1cccc2c1C(=O)N(C1CCC(=O)NC1=O)C2=O` (stereo not drawn): the Potency result in [1] is “inactive”. Besides, the Z-AUC in assay [2] was -0.524 (inactive); in assay [2] (setting [10]), -0.0375; in [2] (measured here: PEO4 Z-AUC), -0.357. Besides, the z-score in [3] (setting [11]) is 0.502; in [3] (setting [12]), 0.0802; in assay [3] (setting [13]) it was -0.491.

With `Cc1ccccc1C(=O)Nc1ccc(C(=O)N2CCCC(O)c3cc(Cl)ccc32)c(C)c1` (stereo not drawn), the Potency entry in assay [1] is “inactive”. The Z-AUC in [2] is -0.543 (inactive); in [2] (setting [10]), -0.255; in assay [2] (measured here: PEO4 Z-AUC), 0.00137. The figures for the z-score in assay [3] (setting [11]), in [3] (setting [12]) and in assay [3] (setting [13]) were -0.031, 0.501 and 0.525, respectively.

As for `CC(=O)OC[C@@H]1O[C@@H](n2ccc(=O)[nH]c2=O)[C@H](OC(C)=O)[C@H]1OC(C)=O`, the Potency result in assay [1] was “inactive”. The Z-AUC was 0.415 (inactive) in assay [2], 0.423 in [2] (setting [10]) and 0.195 in assay [2] (measured here: PEO4 Z-AUC). In addition, the values for the z-score in assay [3] (setting [11]), in assay [3] (setting [12]) and in [3] (setting [13]) were 0.396, 1.22 and 0.244, respectively.
